# Results from PubChem BioAssay AID652001 (The Scripps Research Institute Molecular Screening Center, 2013).
# Target: Acyl-protein thioesterase 2 (Homo sapiens) (UniProt O95372)
# Test: LYPLA2 enzyme kinetics with inhibitors – biochemical, substrate-based fluorescence, Ki, Km, Vmax, late-stage follow-up (AID 652001)
# Details: recombinant LYPLA2, resorufin acetate hydrolysis fluorescence, measured here: LYPLA2 (no test compound); Km: enzyme Km; Vmax: enzyme Vmax
# Sequence of Acyl-protein thioesterase 2 (Homo sapiens) (O95372 whole entry, looked up): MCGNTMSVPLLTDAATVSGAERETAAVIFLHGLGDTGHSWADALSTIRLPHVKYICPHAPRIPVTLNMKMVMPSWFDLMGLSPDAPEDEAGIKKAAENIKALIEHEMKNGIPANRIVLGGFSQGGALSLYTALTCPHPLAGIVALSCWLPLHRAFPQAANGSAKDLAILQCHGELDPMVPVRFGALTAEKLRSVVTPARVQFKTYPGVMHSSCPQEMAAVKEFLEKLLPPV
smiles,measurement,value
COc1ccc(N2CCN(C(=O)c3cc4c(s3)-c3ccccc3S(=O)(=O)C4)CC2)cc1,Km,24.4 µM
same,Vmax,13.8 nM
